# Measurements published in PubChem BioAssay.
# Active and inactive are the calls of the source.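 Rule for the calls, unless noted: active = visually confirmed hit in the image check and inhibition above 20%; inconclusive = visually confirmed hit but inhibition not above 20%; inactive = no visual hit in the image check.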
# Assays:
# [1] = inhibitors of TNFa-induced NFkB p65 translocation, primary screen, imaging, HUVEC, MLSMR starter and 10KST1 sets (AID 438;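 active = inhibition above 20% together with a positive visual image hit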;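 note: compound added about 3h40 before a 20 min TNFalpha stimulation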;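 for inhibition: signal is the nuclear over cytoplasmic p65 intensity ratio per well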); conditions: HUVEC TNFa-induced p65 nuclear translocation; cell count: measured here: nuclei count (cytotoxicity indicator), at 2.08 µM; inhibition: at 2 µM, stronger effect = higher value, 0% TNFa-plus-vehicle, 100% no-TNFa wells
# [2] = inhibitors of mutant huntingtin aggregation, primary screen, imaging, exon1htt(103Q)mCFP cells, high-content imaging (AID 483;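 active = visual image review flags a hit and inhibition of aggregation exceeds 20%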;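 note: compound exposure lasted 3 days before fixation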;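 for nuclei count: percent of the per-plate median nuclei count of sample wells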); conditions: exon1htt(103Q)mCFP cell line, aggregate imaging, at 2 µM; inhibition of aggregation: stronger effect = higher value; nuclei count: measured here: cell count, toxicity
# [3] = inhibitors of E-selectin induction by TNFa, primary screen, imaging, HUVEC, immunofluorescence, MLSMR starter and 10KST1 sets (AID 487); conditions: HUVEC TNFalpha-induced E-selectin immunofluorescence imaging, at 2 µM; inhibition: stronger effect = higher value; nuclei count: measured here: cell number, toxicity;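 for inhibition: signal is fraction of cell area covered by stained E-selectin grains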;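 for nuclei count: 100% = median nuclei count of all wells on the same plate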
# [4] = biological target: Voltage-gated potassium channel subunit beta-2 (Rattus norvegicus) (UniProt P62483); experiment: KvBeta enzyme negative modulators, primary screen, biochemical, NADPH fluorescence (AID 622;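 active = fluorescence slope higher than the sample average by over 3 SD, cut at about -0.22 in these data, passing the limit was not always enough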;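 note: slope of raw intensity against log time taken from 70 to 1610 s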); conditions: recombinant KvBeta, 4-cyanobenzaldehyde reduction, at 10 µM, stronger effect = higher value
# [5] = biological target: Voltage-gated potassium channel subunit beta-2 (Rattus norvegicus) (UniProt P62483); experiment: KvBeta positive modulators, primary screen, biochemical, NADPH fluorescence (AID 623;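 active = NADPH fluorescence slope more negative than the mean of all samples by about 3 SD, 99.7% confidence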;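 note: fluorescence intensity change per second fitted from 20 to 320 s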); conditions: Recombinant KvBeta, NADPH fluorescence decrease slope, 10 min; at 10 µM; stronger effect = lower value
# [6] = biological target: Alpha-2C adrenergic receptor (Homo sapiens) (UniProt P18825); experiment: modulators of alpha2C/GIRK thallium flux, primary screen, cell-based, HEK293 alpha2C/GIRK1/2 (AID 624;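 active = fluorescence slope after compound addition differing from the mean of all screened samples at 99.7% confidence, in either direction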;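 note: slope of fluorescence ratio to pre-addition baseline per second over 15 to 24 s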); conditions: thallium flux BTC fluorescence, at 10 µM, actives lie on both sides
# [7] = inhibitors of Sendai virus-induced IRF3 signaling, primary screen, TLR/RLR signaling modifier project, cell-based, Sendai virus stimulus, luciferase, 10K MLSCN set (AID 602276;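 active = inhibition at or above 50% at 10 µM; inactive = inhibition below 50%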;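 note: firefly luciferase from ISG56 promoter only with Renilla not read in this screen; 0% = Sendai virus plus DMSO and 100% = medium plus DMSO without virus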); conditions: HEK293 RL24 IRF3 luciferase reporter, at 10 µM, stronger effect = higher value
# [8] = inhibitors of poly I:C-induced TLR3 signaling, primary screen, cell-based, poly I:C stimulus, luciferase, 10K MLSCN set (AID 602277;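 active = inhibition of the reporter signal at or above 50%; inactive = inhibition below 50%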); conditions: HEK293-TLR3 RL24 IRF3 luciferase reporter, at 10 µM, stronger effect = higher value
# Chain of Voltage-gated potassium channel subunit beta-2 (Rattus norvegicus) (P62483 whole entry, looked up): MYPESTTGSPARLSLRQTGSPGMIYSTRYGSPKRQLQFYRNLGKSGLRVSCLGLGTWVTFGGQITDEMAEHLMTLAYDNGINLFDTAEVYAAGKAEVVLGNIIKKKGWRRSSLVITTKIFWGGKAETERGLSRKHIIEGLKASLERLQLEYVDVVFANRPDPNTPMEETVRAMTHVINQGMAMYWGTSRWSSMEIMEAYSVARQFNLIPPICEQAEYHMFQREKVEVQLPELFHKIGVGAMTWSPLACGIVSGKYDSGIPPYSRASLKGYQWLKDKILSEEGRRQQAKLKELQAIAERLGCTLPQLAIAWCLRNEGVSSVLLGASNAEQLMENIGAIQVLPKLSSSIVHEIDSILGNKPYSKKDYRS
# Chain of Alpha-2C adrenergic receptor (Homo sapiens) (P18825 whole entry, looked up): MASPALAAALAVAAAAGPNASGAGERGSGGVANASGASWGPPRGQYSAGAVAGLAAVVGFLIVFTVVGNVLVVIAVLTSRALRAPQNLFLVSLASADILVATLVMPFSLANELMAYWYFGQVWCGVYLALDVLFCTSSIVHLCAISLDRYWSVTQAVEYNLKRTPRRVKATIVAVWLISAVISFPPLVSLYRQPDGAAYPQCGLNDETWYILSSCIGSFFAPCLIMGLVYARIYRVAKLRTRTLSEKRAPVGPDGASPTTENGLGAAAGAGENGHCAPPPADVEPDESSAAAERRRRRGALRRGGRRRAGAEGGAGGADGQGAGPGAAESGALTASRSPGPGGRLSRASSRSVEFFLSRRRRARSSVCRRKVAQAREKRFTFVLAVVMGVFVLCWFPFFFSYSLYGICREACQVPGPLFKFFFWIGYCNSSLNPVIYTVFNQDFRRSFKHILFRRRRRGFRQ
SMILES,cell count [1],inhibition [1],inhibition of aggregation [2],nuclei count [2],inhibition [3],nuclei count [3],fluorescence slope [4],NADPH fluorescence slope [5],slope [6],inhibition [7],inhibition [8]
CC12CN3CC(C)(CN(C1)C3c1cc(Br)ccc1O)C2=O (stereo not drawn),305,0% (inactive),1.6% (inactive),121%,39% (inactive),83.4%,-0.474 (inactive),-4.6e-06 (inactive),0.00402 (inactive),3.76% (inactive),37.4% (inactive)
COCCn1c(SCc2csc(-c3ccccc3)n2)nc2ccccc21,639,7.2% (inactive),-4% (inactive),97.2%,-24.6% (inactive),96.8%,-0.456 (inactive),7.6e-05 (inactive),0.00574 (inactive),1.52% (inactive),-1.01% (inactive)
CCCC1(C(=O)OCC)NC(c2ccc(N(C)C)cc2)C2C(=O)N(c3ccc(F)cc3)C(=O)C21 (stereo not drawn),505,-10% (inactive),30.1% (inactive),69.8%,1.4% (inactive),134%,-0.398 (inactive),1e-06 (inactive),0.00411 (inactive),8.99% (inactive),23.9% (inactive)
COC(=O)c1c(N)sc(C(=O)N2CCOCC2)c1C,261,-5.1% (inactive),3% (inactive),82.3%,60.2% (inactive),32.3%,-0.439 (inactive),-5.8e-06 (inactive),0.00581 (inactive),-4.15% (inactive),-5.07% (inactive)
N#C/C(=C(/O)CN1CCOCC1)c1nc2ccccc2s1,794,2.1% (inactive),-5.9% (inactive),104%,-126% (inactive),129%,-0.452 (inactive),4.4e-05 (inactive),0.00349 (inactive),-15.8% (inactive),-1.7% (inactive)
CC1=C(C(=O)Nc2ccccc2C)C2(CCCC2)C(C(N)=O)C(=O)N1 (stereo not drawn),683,0% (inactive),-25.1% (inactive),99%,-126% (inactive),106%,-0.483 (inactive),-4.6e-05 (inactive),0.0058 (inactive),13.6% (inactive),17.8% (inactive)
COc1cccc(-c2nc3n(n2)C(c2cccs2)C(C(=O)Nc2cccnc2)=C(C)N3)c1 (stereo not drawn),735,-20.1% (inactive),30.4% (inactive),111%,-65.8% (inactive),113%,-0.365 (inactive),1.9e-05 (inactive),0.00588 (inactive),22.3% (inactive),32.8% (inactive)
CC(=O)c1cc(F)c(N2CCN(C(=O)Cc3ccccc3)CC2)cc1C,774,-3.9% (inactive),-30.4% (inactive),84.3%,-25.8% (inactive),110%,-0.493 (inactive),-6.1e-05 (inactive),0.00566 (inactive),3.34% (inactive),0.856% (inactive)
CCCn1c(SCC(=O)Nc2ccccc2C(=O)OC)nc2c1c(=O)n(C)c(=O)n2C,576,-10.9% (inactive),20.6% (inactive),95.3%,-152% (inactive),84.8%,-0.395 (inactive),-7.6e-05 (inactive),0.00511 (inactive),15.9% (inactive),13% (inactive)
O=C1CC(N2CCN(C3CCc4ccccc4C3)CC2)C(=O)N1c1ccccc1 (stereo not drawn),288,4% (inactive),0.8% (inactive),88.6%,6.6% (inactive),121%,-0.378 (inactive),-9.9e-05 (inactive),0.00552 (inactive),17.3% (inactive),28.1% (inactive)
CC1CCN(c2oc(-c3ccccc3F)nc2C#N)CC1,578,5% (inactive),-3.3% (inactive),122%,-32.2% (inactive),114%,-0.411 (inactive),7.4e-06 (inactive),0.00601 (inactive),-30.7% (inactive),-73.4% (inactive)
CC(C)OC(=O)c1cc(=O)[nH]c2ccccc12,267,14% (inactive),5.3% (inactive),94%,-4.6% (inactive),92.6%,-0.556 (inactive),3e-05 (inactive),0.00572 (inactive),12.2% (inactive),9.33% (inactive)
CCS(=O)(=O)N1CCCC(C(=O)NCc2cccc(OC)c2)C1 (stereo not drawn),722,-5.5% (inactive),-59.8% (inactive),105%,-66.4% (inactive),116%,-0.617 (inactive),-1.9e-05 (inactive),0.00403 (inactive),-3.96% (inactive),3.19% (inactive)
C=CCSc1nc2sc(C)c(C)c2c(=O)[nH]1,589,1.4% (inactive),10.2% (inactive),111%,3.2% (inactive),107%,-0.563 (inactive),-9.3e-06 (inactive),0.00785 (inactive),-11.3% (inactive),-3.55% (inactive)
CCOC(=O)C1C2C=CC3(CN(c4cccc(Cl)c4)C(=O)C13)O2 (stereo not drawn),656,-0.3% (inactive),8.1% (inactive),105%,-11.3% (inactive),110%,-0.398 (inactive),9e-06 (inactive),0.0053 (inactive),13.2% (inactive),44.5% (inactive)
CCOC(=O)C(C)(C)Sc1nc2c(cnn2-c2ccc(Cl)cc2)c(=O)[nH]1,623,-5.2% (inactive),-10.2% (inactive),119%,-27.2% (inactive),102%,-0.59 (inactive),-5e-05 (inactive),0.00733 (inactive),9.09% (inactive),16.7% (inactive)
O=C(O)C1C2C=CC3(CN(C4CCCC4)C(=O)C13)O2 (stereo not drawn),521,-3.4% (inactive),24.1% (inactive),69.2%,-23.3% (inactive),97.3%,-0.546 (inactive),-1.2e-05 (inactive),0.00708 (inactive),12.5% (inactive),38% (inactive)
COc1ccc(Cl)cc1NC(=O)CCN1CCN(c2ccccc2C)CC1,285,21.9% (inactive),-3.9% (inactive),101%,-35.4% (inactive),112%,-0.308 (inactive),-6.5e-05 (inactive),0.00554 (inactive),10% (inactive),5.86% (inactive)
CCN(CC)C(=O)Cn1c(=O)n(Cc2ccccc2Cl)c2c1c(=O)n(C)c(=O)n2C,678,-6.4% (inactive),21.9% (inactive),94.3%,49% (inactive),85.7%,-0.45 (inactive),3.6e-05 (inactive),0.00765 (inactive),2.5% (inactive),10.3% (inactive)
CCCc1cc(=O)oc2c(C)c3occ(C)c3cc12,486,2.1% (inactive),-5.5% (inactive),99.6%,-11.9% (inactive),109%,-0.57 (inactive),-4.7e-05 (inactive),0.00609 (inactive),2.73% (inactive),6.19% (inactive)
CCOC(=O)C1CCN(c2c(NC3CCCc4ccccc43)c(=O)c2=O)CC1 (stereo not drawn),672,6.6% (inactive),-3.3% (inactive),86.1%,-22.1% (inactive),98.7%,-0.571 (inactive),-3e-05 (inactive),0.00585 (inactive),7.84% (inactive),29.9% (inactive)
O=C(CSc1nnnn1-c1ccccc1Cl)Nc1ccc2c(c1)OCCO2,660,-3.4% (inactive),3.2% (inactive),107%,-55% (inactive),118%,-0.548 (inactive),-5.9e-05 (inactive),0.00706 (inactive),15.2% (inactive),30.5% (inactive)
CCOC(=O)CSc1nnc(NC(=O)c2cccc(S(=O)(=O)N3CCCCC3)c2)s1,626,-1.1% (inactive),-6.5% (inactive),107%,20.8% (inactive),102%,-0.37 (inactive),-9.8e-06 (inactive),0.00424 (inactive),12.1% (inactive),26.3% (inactive)
C=CCOc1ccc(C2/C(=C(\O)c3c(C)[nH]c(C(=O)OC)c3C)C(=O)C(=O)N2CCN(C)C)cc1 (stereo not drawn),462,0.5% (inactive),-6.9% (inactive),99.7%,-96.2% (inactive),118%,-0.536 (inactive),-1.1e-05 (inactive),0.00355 (inactive),13.2% (inactive),26.6% (inactive)
O=c1c2ccccc2nnn1CSc1nnc2sc3ccccc3n12,558,-14.2% (inactive),-28.8% (inactive),109%,-56% (inactive),111%,-0.521 (inactive),-4.5e-05 (inactive),0.00436 (inactive),49% (inactive),42.1% (inactive)
Clc1ccc2c(c1)[C@H]1OCC[C@H]1[C@@H](c1ccco1)N2,824,5.5% (inactive),-3.2% (inactive),98.8%,-101% (inactive),125%,-0.572 (inactive),-3.2e-05 (inactive),0.00552 (inactive),-42.9% (inactive),-122% (inactive)
O=C(NCCCNC(=O)c1ccccn1)c1ccccn1,711,-11.9% (inactive),-10.1% (inactive),97.9%,-77.9% (inactive),105%,-0.491 (inactive),-7e-05 (inactive),0.00516 (inactive),15.1% (inactive),20% (inactive)
Oc1c(C(c2ccccc2)N2CCc3ccccc3C2)sc2ncnn12 (stereo not drawn),651,1.3% (inactive),-23.6% (inactive),111%,-25.4% (inactive),117%,-0.618 (inactive),-3.4e-05 (inactive),0.00688 (inactive),12.6% (inactive),30.7% (inactive)
